Assay results taken from PubChem BioAssay AID1159580 (chemical genetic matrix, 2015).
Several values for one entry are separate records, joined by “and”; a condition that tells them apart may be missing. Identical values can stand only once. Among all 5,500 compounds or so, about 2,000 (36%) were called active. Roughly 18% stayed inconclusive and do not appear here. Cut-off read from the data, not from the text of the source: active = normalized growth mostly below about 0.91 (no sharp cut-off); inconclusive = no clear call, values can overlap the other calls; inactive = mostly above about 0.92. Some of the results follow.

Assay: chemical genetic growth profiling, strain panel (AID 1159580);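 note: tested at 20 µM; growth read once vehicle control cultures reached saturation at 30 °C; 1 = growth at the plate median or of vehicle wells; lower values mean less growth of the strain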
Conditions: S. cerevisiae deletion strains, growth OD

Measured: normalized growth

NCC(O)(CS(=O)(=O)O)c1ccc(Cl)cc1 (configuration not stated)
inactive: locus YAL040C, strain CLN3, active compounds read low 1.07 | locus YCL061C, strain MRC1 (second series), active compounds read low 0.995 | locus YDR150W, strain NUM1, active compounds read low 1.02 | locus YER002W, strain NOP16, active compounds read low 1.02 | locus YGR078C, strain PAC10, active compounds read low 0.99 | locus YMR263W, strain SAP30, active compounds read low 1 | locus YNL153C, strain GIM3, active compounds read low 1 | locus YNL175C, strain NOP13, active compounds read low 0.979 | locus YNL197C, strain WHI3, active compounds read low 0.98 | locus YNL224C, strain SQS1, active compounds read low 1.01 | locus YOR083W, strain WHI5 (second series), active compounds read low 1 | locus YPL241C, strain CIN2, active compounds read low 1

COc1ccc([C@@H]2CC(=O)c3c(O)cc(O[C@@H]4O[C@H](CO[C@H]5O[C@@H](C)[C@H](O)[C@@H](O)[C@H]5O)[C@@H](O)[C@H](O)[C@H]4O)cc3O2)cc1O
inactive: locus YAL013W, strain DEP1, active compounds read low 0.995 | locus YAL021C, strain ccr4, active compounds read low 1.01 | locus YAL026C, strain drs2, active compounds read low 0.98 | locus YAL030W, strain snc1, active compounds read low 0.993 | locus YBL061C, strain skt5, active compounds read low 0.969 | locus YBR009C, strain hhf1, active compounds read low 0.937 | locus YBR021W, strain FUR4, active compounds read low 0.988 | locus YBR023C, strain chs3, active compounds read low 0.993 | locus YBR171W, strain sec66, active compounds read low 0.976 | locus YBR229C, strain ROT2, active compounds read low 0.993 | locus YBR231C, strain swc5, active compounds read low 0.987 | locus YBR279W, strain paf1, active compounds read low 0.986 | locus YCL011C, strain gbp2, active compounds read low 0.975 | locus YCL016C, strain dcc1, active compounds read low 0.995 | locus YCL029C, strain bik1, active compounds read low 0.971 | locus YCL061C, strain MRC1, active compounds read low 0.977 | locus YCL069W, strain vba3, active compounds read low 0.988 | locus YCR088W, strain abp1, active compounds read low 0.989 | locus YDL005C, strain med2, active compounds read low 0.98 | locus YDL035C, strain GPR1, active compounds read low 0.991 | locus YDL040C, strain nat1, active compounds read low 0.993 | locus YDL074C, strain BRE1, active compounds read low 0.984 | locus YDL101C, strain DUN1, active compounds read low 0.994 | locus YDL185W, strain tfp1, active compounds read low 0.98 | locus YDL192W, strain arf1, active compounds read low 0.993 | locus YDR001C, strain nth1, active compounds read low 0.99 | locus YDR069C, strain doa4, active compounds read low 0.985 | locus YDR101C, strain arx1, active compounds read low 0.968 | locus YDR137W, strain rgp1, active compounds read low 1.04 | locus YDR159W, strain sac3, active compounds read low 0.977 | locus YDR162C, strain NBP2, active compounds read low 1.01 | locus YDR195W, strain ref2 0.932 | locus YDR297W, strain sur2, active compounds read low 0.98 | locus YDR318W, strain mcm21, active compounds read low 0.994 | locus YDR334W, strain swr1, active compounds read low 0.998 | locus YDR335W, strain msn5, active compounds read low 0.982 | locus YDR388W, active compounds read low 0.977 | locus YDR392W, strain spt3, active compounds read low 0.907 | locus YDR502C, strain sam2, active compounds read low 0.981 | locus YEL003W, strain gim4, active compounds read low 0.982 | locus YEL037C, strain rad23, active compounds read low 0.991 | locus YEL061C, strain CIN8 (second series), active compounds read low 0.981 | locus YEL061C, strain CIN8, active compounds read low 1 | locus YER015W, strain faa2, active compounds read low 0.979 | locus YER016W, strain bim1, active compounds read low 0.995 | locus YER110C, active compounds read low 0.973 | locus YER111C, strain swi4, active compounds read low 0.97 | locus YER155C, strain BEM2 (second series), active compounds read low 0.987 | locus YER155C, strain BEM2, active compounds read low 0.988 | locus YER167W, strain BCK2, active compounds read low 0.991 | locus YFR010W, strain ubp6, active compounds read low 0.976 | locus YGL078C, strain dbp3, active compounds read low 0.967 | locus YGL086W, strain mad1, active compounds read low 0.979 | locus YGL167C, strain pmr1, active compounds read low 0.965 | locus YGL173C, strain kem1, active compounds read low 0.968 | locus YGL227W, strain vid30, active compounds read low 0.973 | locus YGL240W, strain doc1, active compounds read low 0.98 | locus YGL248W, strain PDE1, active compounds read low 1 | locus YGL253W, strain hxk2, active compounds read low 0.999 | locus YGR135W, strain pre9, active compounds read low 0.998 | locus YGR229C, strain SMI1, active compounds read low 1 | locus YGR252W, strain gcn5, active compounds read low 1.06 | locus YHR013C, strain ard1, active compounds read low 0.922 | locus YHR027C, strain rpn1, active compounds read low 0.99 | locus YHR030C, strain SLT2, active compounds read low 0.997 and 1.05 | locus YHR079C, strain IRE1 (second series), active compounds read low 0.983 | locus YHR079C, strain IRE1, active compounds read low 1.03 | locus YHR094C, strain hxt1, active compounds read low 0.975 | locus YHR129C, strain ARP1, active compounds read low 1 | locus YHR142W, strain chs7, active compounds read low 1.01 | locus YHR200W, strain rpn10, active compounds read low 1 | locus YIL066C, strain RNR3, active compounds read low 1 | locus YIL073C, strain SPO22, active compounds read low 1 | locus YIL125W, strain kgd1, active compounds read low 0.978 | locus YIR030C, strain dcg1, active compounds read low 0.976 | locus YJL092W, strain hpr5, active compounds read low 0.986 | locus YJL095W, strain BCK1 (second series), active compounds read low 0.993 | locus YJL095W, strain BCK1, active compounds read low 1.05 and 1.02 | locus YJL115W, strain asf1, active compounds read low 0.993 | locus YJL129C, strain trk1, active compounds read low 1.01 | locus YJL134W, strain LCB3, active compounds read low 0.994 | locus YJL154C, strain vps35, active compounds read low 0.998 | locus YJL164C, strain tpk1, active compounds read low 1.01 | locus YJL166W, strain qcr8, active compounds read low 0.992 | locus YJL168C, strain set2, active compounds read low 0.984 | locus YJL187C, strain SWE1 (second series), active compounds read low 1.02 | locus YJL187C, strain SWE1, active compounds read low 0.991 | locus YJR043C, strain POL32, active compounds read low 1.01 | locus YJR066W, strain TOR1, active compounds read low 0.987 | locus YJR075W, strain HOC1, active compounds read low 1 | locus YKL009W, strain mrt4, active compounds read low 1.01 | locus YKL068W, active compounds read low 0.984 | locus YKL085W, strain MDH1 (second series), active compounds read low 0.996 | locus YKL085W, strain MDH1, active compounds read low 0.996 | locus YKL160W, strain elf1, active compounds read low 1.02 | locus YKL190W, strain CNB1, active compounds read low 1.01 | locus YKR001C, strain vps1, active compounds read low 0.948 | locus YKR026C, strain gcn3, active compounds read low 0.979 | locus YKR091W, strain srl3, active compounds read low 0.981 | locus YLL001W, strain dnm1, active compounds read low 1.01 | locus YLL026W, active compounds read low 0.999 | locus YLL041C, strain sdh2, active compounds read low 0.999 | locus YLR027C, strain aat2, active compounds read low 0.998 | locus YLR039C, strain RIC1, active compounds read low 1.04 | locus YLR058C, strain SHM2, active compounds read low 1 | locus YLR102C, strain apc9, active compounds read low 0.977 | locus YLR113W, strain HOG1, active compounds read low 1.05 | locus YLR221C, strain rsa3, active compounds read low 0.999 | locus YLR258W, strain gsy2, active compounds read low 0.988 | locus YLR262C, strain YPT6 (second series), active compounds read low 1 | locus YLR262C, strain YPT6, active compounds read low 1.02 | locus YLR268W, strain sec22, active compounds read low 0.959 | locus YLR320W, strain mms22, active compounds read low 0.97 | locus YLR330W, strain CHS5, active compounds read low 0.996 | locus YLR342W, strain FKS1 (second series), active compounds read low 1.03 | locus YLR342W, strain FKS1, active compounds read low 0.954 | locus YLR357W, strain rsc2, active compounds read low 0.97 | locus YLR370C, strain arc18, active compounds read low 0.991 | locus YLR371W, strain rom2, active compounds read low 0.971 | locus YLR384C, strain iki3, active compounds read low 0.976 | locus YLR418C, strain cdc73, active compounds read low 1 | locus YML016C, strain PPZ1, active compounds read low 0.995 | locus YML032C, strain rad52, active compounds read low 1 | locus YML120C, strain ndi1, active compounds read low 1.01 | locus YML124C, strain tub3, active compounds read low 0.986 | locus YMR058W, strain fet3, active compounds read low 0.985 | locus YMR078C, strain ctf18, active compounds read low 0.969 | locus YMR125W, strain sto1, active compounds read low 0.972 | locus YMR129W, active compounds read low 0.989 | locus YMR205C, strain PFK2, active compounds read low 0.936 | locus YMR223W, strain ubp8, active compounds read low 0.992 | locus YMR231W, strain pep5, active compounds read low 0.969 | locus YMR307W, strain GAS1, active compounds read low 1.06 | locus YNL067W, strain RPL9B, active compounds read low 1.01 | locus YNL071W, strain lat1, active compounds read low 0.984 | locus YNL183C, strain NPR1, active compounds read low 0.996 | locus YNL209W, strain ssb2, active compounds read low 0.978 | locus YNL233W, strain BNI4, active compounds read low 1 | locus YNL248C, strain rpa49, active compounds read low 1.04 | locus YNL250W, strain rad50, active compounds read low 0.978 | locus YNL271C, strain bni1, active compounds read low 1 | locus YNL298W, strain CLA4, active compounds read low 0.972 | locus YNL307C, strain MCK1, active compounds read low 0.97 | locus YNL322C, strain KRE1 (second series), active compounds read low 0.987 | locus YNL322C, strain KRE1, active compounds read low 1 | locus YNR049C, strain mso1, active compounds read low 0.993 | locus YNR052C, strain pop2, active compounds read low 0.986 | locus YOL006C, strain TOP1, active compounds read low 0.962 | locus YOL012C, strain htz1 1.06 | locus YOL147C, strain pex11, active compounds read low 0.983 | locus YOR001W, strain rrp6, active compounds read low 1.03 | locus YOR061W, strain CKA2, active compounds read low 0.977 | locus YOR069W, strain VPS5, active compounds read low 0.992 | locus YOR070C, strain gyp1, active compounds read low 1.01 | locus YOR080W, strain dia2, active compounds read low 0.974 | locus YOR083W, strain WHI5, active compounds read low 1.02 | locus YOR106W, strain vam3, active compounds read low 1.02 | locus YOR136W, strain idh2, active compounds read low 0.981 | locus YOR144C, strain elg1, active compounds read low 0.987 | locus YOR184W, strain ser1, active compounds read low 0.994 | locus YOR231W, strain MKK1, active compounds read low 1.06 | locus YOR265W, strain rbl2, active compounds read low 1 | locus YOR270C, strain vph1, active compounds read low 0.989 | locus YOR290C, strain snf2, active compounds read low 0.922 | locus YOR316C, strain cot1, active compounds read low 0.994 | locus YPL051W, strain arl3, active compounds read low 1.03 | locus YPL078C, strain atp4, active compounds read low 1.01 | locus YPL106C, strain sse1, active compounds read low 0.976 | locus YPL240C, strain hsp82, active compounds read low 0.966 | locus YPL256C, strain CLN2, active compounds read low 1.04 | locus YPR119W, strain clb2, active compounds read low 0.98 | locus YPR141C, strain kar3, active compounds read low 0.98 | locus YPR163C, strain tif3, active compounds read low 0.984 | locus YPR167C, strain met16, active compounds read low 0.972 | strain wtn01, active compounds read low 0.971
